Source: PubChem BioAssay (NCATS)
“And” between values parts separate entries of the source, which are not always exact repeats. Identical values can stand only once. Records with an inconclusive call do not appear. Where a call stands in place of a potency, no number is given. Where a structure was tested more than once in an assay, its records may differ in their call. The source made the active and inactive calls. Calls come from the whole dose curve; as a rule, active = well fitted inhibition curve with a large enough effect; inconclusive = small, poorly fitted or top-dose-only effect; inactive = flat fitted curve, though single readings scatter. Non-standard residues stand in square brackets, D forms with d. Residues, ends and D or L forms follow the SMILES beside them. *: point of attachment. Sta = CC(C)C[C@H](N)[C@@H](O)CC(=O)O; Isovaleryl = CC(C)CC(=O)*

What was measured:
[1] = tested on: W2; test: qHTS profiling for inhibitors of Plasmodium falciparum proliferation (AID 504749); details: P. falciparum in erythrocytes, SYBR Green DNA, 72 h; series mostly up to 28.7 µM
Procedure, shortened: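 Parasite proliferation within erythrocytes, 72 h exposure. Endpoint: SYBR Green I fluorescence after overnight lysis at room temperature. Controls: 0.29 uM artemisinin, DMSO.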

[2] = tested on: CRL-7250; test: Cytotoxic Profiling of Annotated Libraries Using Quantitative High-Throughput Screening (AID 1296008); details: Five cell lines viability, CellTiter-Glo ATP luminescence, 48-72 h; max response: stronger effect = lower value
Procedure, shortened: (§1)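 Compounds were pin-transferred onto cells and incubated 48 or 72 hr at 37 degree Celsius, 95% humidity. CellTiter-Glo was added, plates sat 10 min at room temperature, then ATP-coupled luminescence was imaged as the viability read-out.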

[3] = tested on: HEK293; test: as above; details: Five cell lines viability, CellTiter-Glo ATP luminescence, 48-72 h; max response: stronger effect = lower value
Procedure, shortened: as §1

[4] = tested on: HaCat; test: as above; details: Five cell lines viability, CellTiter-Glo ATP luminescence, 48-72 h; max response: stronger effect = lower value
Procedure, shortened: as §1

[5] = tested on: KB-3-1; test: as above; details: Five cell lines viability, CellTiter-Glo ATP luminescence, 48-72 h; max response: stronger effect = lower value
Procedure, shortened: as §1

[6] = tested on: NIH3T3; test: as above; details: Five cell lines viability, CellTiter-Glo ATP luminescence, 48-72 h; max response: stronger effect = lower value
Procedure, shortened: as §1

[7] = tested on: HACAT; test: qHTS assay to identify novel small-molecules to repurpose for Merkel cell carcinoma treatment (AID 1296009); details: MCC and control cell lines, CellTiter-Glo viability, 72 h; at 44.8 µM (top of the series) unless noted
Procedure, shortened: (§2)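 qHTS format: cells treated with library compounds in DMSO across 8 (NPC) or 11 (MIPE) concentrations. Readout after 72 hr at 37 degree celsius was CellTiter-Glo luminescence.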

[8] = tested on: MCC-13; test: as above; details: MCC and control cell lines, CellTiter-Glo viability, 72 h; series mostly up to 46 µM
Procedure, shortened: as §2

[9] = tested on: MCC-26; test: as above; details: MCC and control cell lines, CellTiter-Glo viability, 72 h; series mostly up to 46 µM
Procedure, shortened: as §2

[10] = tested on: HEK293T; test: as above; details: MCC and control cell lines, CellTiter-Glo viability, 72 h; at 44.8 µM (top of the series) unless noted
Procedure, shortened: as §2
Note: nearly all actives have a fitted effect of over 60% in size.
Potency is the fitted concentration of half-maximal effect.

Row | SMILES | Potency [1] | max response [2] | Potency [3] | max response [3] | outcome [4] | max response [5] | outcome [6] | outcome [7] | Potency [8] | Potency [9] | outcome [2] | max response [6] | Potency [2] | outcome [3] | max response [4] | outcome [10] | outcome [5]
1 | COC(=O)C1=C(C)NC(C)=C(C(=O)OCCCN2CCC(c3ccccc3)(c3ccccc3)CC2)C1c1cccc([N+](=O)[O-])c1 (configuration not stated) | 3.38 µM (active) | -3.52% (inactive) | 8.41 µM (active) | -0.0015% (inactive) | inactive | 0.505% (inactive) | inactive | inactive | inactive | inactive and 23.7 µM (active) | – | – | – | – | – | – | –
2 | Cc1c(C(=O)NN2CCCCC2)nn(-c2ccc(Cl)cc2Cl)c1-c1ccc(Cl)cc1 | 6.75 µM (active) | -1.95% (inactive) | 26.4 µM (active) | – | inactive | -25.1% (inactive) | inactive | inactive | inactive | inactive | inactive | 0.216% (inactive) | – | – | – | – | –
3 | CC1=C(C)C(=O)C(C(CCCCCC(=O)O)c2ccccc2)=C(C)C1=O (configuration not stated) | – | 0.243% (inactive) | – | -12.9% (inactive) | inactive | 6.39% (inactive) | inactive | inactive | inactive | inactive | – | 2.25% (inactive) | 5.31 µM (active) | inactive | -5.06% (inactive) | inactive | –
4 | Clc1ccc(C(Cn2ccnc2)OCc2c(Cl)cccc2Cl)c(Cl)c1 (configuration not stated) | – | -2.52% (inactive) | 7.5 µM (active) | – | inactive | -15.6% (inactive) and -6.5% (inactive) and -4.2% (inactive) | inactive | inactive | inactive | – | inactive | -3.81% (inactive) and -0.381% (inactive) | – | – | 1.49% (inactive) | – | –
5 | O=C(NC(Cc1cc(=O)[nH]c2ccccc12)C(=O)O)c1ccc(Cl)cc1 (configuration not stated) | inactive | -2.81% (inactive) | – | -6.76% (inactive) and -6.81% (inactive) | inactive | 9.29% (inactive) | inactive | inactive | inactive | inactive | inactive | – | – | – | -8.32% (inactive) | – | inactive
6 | COC(=O)N[C@H](C(=O)N[C@@H](Cc1ccccc1)[C@@H](O)CN(Cc1ccc(-c2ccccn2)cc1)NC(=O)[C@@H](NC(=O)OC)C(C)(C)C)C(C)(C)C | – | -0.779% (inactive) | – | -5.2% (inactive) | inactive | 5.51% (inactive) and -5.77% (inactive) | – | inactive | inactive | inactive | – | 0.751% (inactive) and -1.44% (inactive) | – | inactive | -5.76% (inactive) | inactive | –
7 | CN(C)C(=O)COC(=O)Cc1ccc(OC(=O)c2ccc(N=C(N)N)cc2)cc1 | inactive | – | – | 2.71% (inactive) | inactive | 4.33% (inactive) and 2.16% (inactive) | inactive | inactive | inactive | inactive | inactive | 2.87% (inactive) | – | inactive | 3.28% (inactive) | inactive | –
8 | O=C(O)CCNC(=O)c1ccc(N=Nc2ccc(O)c(C(=O)O)c2)cc1 | inactive | -3.32% (inactive) | – | -9.94% (inactive) and 3.93% (inactive) | inactive | – | inactive | inactive | inactive | inactive | inactive | – | – | – | -13.4% (inactive) | – | –
9 | COc1ccc(C2(C#N)CCC(C(=O)O)CC2)cc1OC1CCCC1 (configuration not stated) | inactive | – | – | 4.74% (inactive) | inactive | 6.11% (inactive) and 7.73% (inactive) and 2.33% (inactive) | – | inactive | inactive | inactive | inactive | 4.78% (inactive) and 4.09% (inactive) | – | inactive | – | inactive | –
10 | Cc1cc2c(s1)Nc1ccccc1N=C2N1CCN(C)CC1 | – | – | – | 0.773% (inactive) | inactive | – | inactive | inactive | inactive | inactive | inactive | – | – | inactive | -13.9% (inactive) | inactive | –
11 | Cc1cc2cc3c(C)cc(=O)oc3c(C)c2o1 | inactive | 4.53% (inactive) and -2.29% (inactive) | – | -0.492% (inactive) | inactive | -3.63% (inactive) | inactive | inactive | inactive | inactive | – | -1.93% (inactive) | – | inactive | -8.67% (inactive) | inactive | inactive
12 | O=C(NCC1CCCCN1)c1cc(OCC(F)(F)F)ccc1OCC(F)(F)F (configuration not stated) | – | -77.3% (inactive) | – | -82.7% (inactive) | – | 3.67% (inactive) | – | – | inactive | inactive | inactive | -7.85% (inactive) | – | – | -9.94% (inactive) and -10.2% (inactive) | – | –
13 | CN(C)CCc1c[nH]c2ccc(Cn3cncn3)cc12 | – | – | 0.743 µM (active) | – | – | 8.57% (inactive) | – | – | inactive | inactive | – | – | 1.32 µM (active) | – | – | – | inactive
14 | CC(C)CC(=O)N[C@H](C(=O)N[C@H](C(=O)N[C@@H](CC(C)C)[C@@H](O)CC(=O)N[C@@H](C)C(=O)N[C@@H](CC(C)C)[C@@H](O)CC(=O)O)C(C)C)C(C)C (Isovaleryl-VV[Sta]A[Sta]-OH) | – | 0.655% (inactive) | – | -5.42% (inactive) | – | 15.7% (inactive) and 7.23% (inactive) | – | – | inactive | inactive | – | 0.118% (inactive) | – | – | – | – | –
15 | CCOC(=O)C1=C(O)C(=O)N(Cc2ccccc2)C1 | – | 2.77% (inactive) | – | -14.6% (inactive) | – | – | inactive | – | inactive | inactive | – | – | – | – | 2.45% (inactive) | – | –
16 | Nc1cccc2c1CN(C1CCC(=O)NC1=O)C2=O (configuration not stated) | inactive | -16.9% (inactive) and -19.4% (inactive) | – | 2.44% (inactive) and -8.05% (inactive) | – | – | – | – | inactive | inactive | – | 1.1% (inactive) and -1.07% (inactive) | – | – | -19.3% (inactive) and -22.9% (inactive) | – | –
17 | CCCc1cc(=O)[nH]c(=S)[nH]1 | inactive | 1.74% (inactive) and -1.3% (inactive) | – | 2.66% (inactive) | – | – | inactive; activator | – | inactive | inactive | – | – | – | – | – | – | –
18 | O=c1ccc2ccc(O)c(O)c2o1 | – | – | – | – | inactive | – | – | inactive | inactive | inactive | – | -1.87% (inactive) | – | inactive | – | inactive | inactive
